Reference: PubChem BioAssay (Tox21)
Several values for one entry are separate records, joined by “and”; a condition that tells them apart may be missing. Equal entries are not always repeated. Results filed as inconclusive are left out. A call without a number means that no potency is given here. Some structures have more than one record in an assay (separate samples or runs), and their calls can disagree. Activity calls are given as the source filed them. The call rests on the fitted dose curve; in most records, active means well fitted cell-killing curve with a large enough effect in the repeat runs; inconclusive means weak or mixed curves; inactive means flat fitted curve, though single readings scatter.

Assay: qHTS assay to identify small molecule antagonists of the estrogen related receptor (ERR) signaling pathway from Tox21 library - cell viability counter screen (AID 1224834); further: nearly all actives have a fitted effect of over 30% in size
Conditions: ERR reporter cells viability, CellTiter-Fluor, 17.5 h; series mostly up to 92.4 µM; viability change, negative = cytotoxic: at the top concentration
Description: National Center for Advancing Translational Sciences [NCATS]
NIH Chemical Genomics Center [NCGC]
U.S. Environmental Protection Agency [EPA]
National Institutes of Environmental Health Sciences [NIEHS]
National Toxicology Program [NTP]
U.S. Food and Drug Administration [FDA]
Estrogen related receptors (ERRs), the first orphan nuclear receptors discovered, play an important role in the control of cellular energy metabolism. ERRs are required for high-energy production in response to the environmental challenges. ERR-alpha was also identified as an adverse marker for breast cancer progression; ERR-alpha-positive tumors have a poor prognosis. To screen and to identify environmental compounds that perturb the ERR signaling pathways could provide valuable information for potential therapeutic or preventive measures in the treatment of metabolic disease. To differentiate true ERR antagonists or agonist from cytotoxic substances, the assay is multiplexed with cell viability assay.
Tox21 Assay Protocol Summary:
The ERR cells were dispensed at 2,000 cells/5 ul/well in 1536-well white plates using a Multidrop dispenser. After the assay plates were incubated at a 37 C/5% CO2 incubator for 6 hours, 23 nL of compounds dissolved in DMSO, positive and negative controls or DMSO only was transferred to the assay plate by a pin tool. The plates were incubated at 37 C for 17.5 hours. 1 ul/well of CellTiter-Fluor reagent was added into the assay plates using a Flying Reagent Dispenser. After 30-minute incubation at 37 C/5% CO2, the fluorescence intensity in the plates was measured using a ViewLux plate reader.
Potency means the concentration at half of the fitted maximal effect.

Row | Compound | Potency | viability change, negative = cytotoxic
1 | O=CCc1ccccc1 | inactive | –
2 | O=C(Nc1ccc(Cl)cc1)Nc1ccc(Cl)c(Cl)c1 | 12.1 µM (active) and 6.86 µM (active) and 18.8 µM (active) | –
3 | CCOC(=O)C(C#N)=C(c1ccccc1)c1ccccc1 | inactive | –
4 | CCCc1c(OCCCCc2nn[nH]n2)ccc(C(C)=O)c1O | inactive | –
5 | CC(CCC(=O)O)(c1ccc(O)cc1)c1ccc(O)cc1 | inactive | –
6 | COc1ccc(C(=O)CC(=O)c2ccc(C(C)(C)C)cc2)cc1 | inactive | –
7 | OCCO | inactive | –
8 | COc1ccc(OC)c(C(O)CNC(=O)CN)c1 (stereo not given) | inactive | –
9 | Oc1ccc(O)cc1 | – | -13.6% (inactive)
10 | Nc1ncn([C@@H]2O[C@H](CO)[C@@H](O)[C@H]2O)c(=O)n1 | 2.17 µM (active) and 3.76 µM (active) | –
11 | CCC(C)c1ccccc1O (stereo not given) | inactive | –
12 | COC(=O)C1=C(C)NC(C)=C(C(=O)OCCN(C)Cc2ccccc2)C1c1cccc([N+](=O)[O-])c1 (stereo not given) | 27.1 µM (active) and 23.7 µM (active) | –
13 | c1ccc(Nc2ccccc2)cc1 | 48.5 µM (active) and inactive | –
14 | Cc1[nH]c(=O)c(C#N)cc1-c1ccncc1 | inactive | –
15 | NNc1ccc(C(=O)O)cc1 | inactive | –
16 | CC(=O)C1(C)CC2=C(CCCC2(C)C)CC1C (stereo not given) | inactive | –
17 | CC(C)CC(C)(O)C#CC(C)(O)CC(C)C (stereo not given) | inactive | –
18 | CCCCC(CC)COP(=O)(OCC(CC)CCCC)OCC(CC)CCCC (stereo not given) | inactive | –
19 | O=C(c1ccccc1)c1ccccc1O | inactive | –
20 | c1ccc2sc(SSN3CCOCC3)nc2c1 | inactive | –

Row | Compound | Potency | viability change, negative = cytotoxic
21 | C=C(C)C1CC=C(C)CC1 (stereo not given) | inactive | –
22 | O=c1oc(=O)c2cc3c(=O)oc(=O)c3cc12 | inactive | –
23 | Cc1ccc(C(=O)c2cc(O)c(O)c([N+](=O)[O-])c2)cc1 | 43.3 µM (active) | –
24 | CC(=O)CC/C=C(\C)CCC=C(C)C | inactive | –
25 | O=C(COc1ccc(Cl)cc1)N1CCN(Cc2ccc3c(c2)OCO3)CC1 | – | -5.14% [at 42.5 µM] (inactive)
26 | CC(C)(C)NC(=O)[C@H]1CC[C@H]2[C@@H]3CC[C@H]4NC(=O)C=C[C@]4(C)[C@H]3CC[C@]12C | inactive | –
27 | CCCCOCCOCCOCCO | inactive | –
28 | O=Cc1ccccc1O | inactive | –
29 | O=C(Nc1ccc([N+](=O)[O-])cc1Cl)c1cc(Cl)ccc1O | 3.86 µM (active) and 1.3 µM (active) | –
30 | CCCCNS(=O)(=O)c1ccccc1 | inactive | –
31 | COC(C)COC(C)COC(C)CO (stereo not given) | inactive | –
32 | C[Si](C)(C)O[Si](C)(C)C | inactive | –
33 | CC(C)OB(OC(C)C)OC(C)C | inactive | –
34 | CN1C(C(=O)Nc2ccccn2)=C(O)c2ccccc2S1(=O)=O | inactive | –
35 | OC[C@H]1O[C@@H]2O[C@H]3[C@H](O)[C@@H](O)[C@@H](O[C@H]4[C@H](O)[C@@H](O)[C@@H](O[C@H]5[C@H](O)[C@@H](O)[C@@H](O[C@H]6[C@H](O)[C@@H](O)[C@@H](O[C@H]7[C@H](O)[C@@H](O)[C@@H](O[C@H]8[C@H](O)[C@@H](O)[C@@H](O[C@H]1[C@H](O)[C@H]2O)O[C@@H]8CO)O[C@@H]7CO)O[C@@H]6CO)O[C@@H]5CO)O[C@@H]4CO)O[C@@H]3CO | inactive | –
36 | CC(C)=CCCC(C)CCO (stereo not given) | inactive | –
37 | CC1=CCC(C(C)(C)O)CC1 (stereo not given) | inactive | –
38 | CC1=CC2C3CC(C=C3C)C2C1 (stereo not given) | inactive | –
39 | O=S(=O)(O)c1ccc(O)cc1 | inactive | –
40 | O=C(OCc1ccccc1)c1ccccc1O | inactive | –
